Test [1] concerns Zika virus NS2B-NS3 protease. Nature of the test: Primary screen GU AMC qHTS for Zika virus inhibitors (AID 1347154).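 Also: 0% = no-inhibitor control and -100% = no-enzyme control; nearly all actives have a fitted effect of over 70% in size.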 The essentials:
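Fluorogenic AMC-substrate cleavage by noncovalent NS2B-NS3 protease complex (25 nM, pH 8.0 Tris buffer with Tween 20) followed for 15 minutes at room temperature (~20% conversion). Percent inhibition from ex340/em450 signal change, fitted by 4-parameter Hill equation.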
Background: qHTS replaces the single test concentration by a dilution series.

Test [2] is described as follows: Confirmatory qHTS for small molecule stabilizers of the endoplasmic reticulum resident proteome: Secreted ER Calcium Modulated Protein (SERCaMP) assay (AID 1508628). Also: % is scaled to controls: 0 for no effect and ±100 for the full control effect; nearly all actives have a fitted effect of over 40% in size. The essentials:
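Reporter secretion upon ER calcium depletion (100 nM thapsigargin, 4 h, 37C) is measured as medium luminescence with coelenterazine, after 16 h compound pretreatment of SH-SY5Y-GLuc-SERCaMP cells; primary at three concentrations up to 38.3 uM, follow-up at 11 (up to 76.6 uM).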

Test [3] addresses Glucocorticoid receptor (Homo sapiens) (UniProt P04150). Nature of the test: GR-GFP Redistribution (AID 450;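 active = compounds whose dose series gives a full or clear partial fitted curve of increased nuclear translocation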; also: potency is read from the fitted curve at half-maximal effect). Conditions: U2OS GR-GFP nuclear translocation, laser cytometry, 2 h.
Test [4] has the same target. Nature of the test: GR-EFC Redistribution (AID 451; calls by dose curve; also: potency is read from the fitted curve at half-maximal effect). Conditions: CHO-K1 GR-EFC translocation, beta-gal luminescence, 2 h. The essentials:
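Translocation of GR-ED fusion to nuclear EA restores b-gal, read by luminescence after 1 h room-temperature detection. Engineered CHO-K1 biosensor cells, 1,000/well, exposed 2 h at 37 C to titrations up to 46 uM final.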

Test [5] has as its target Mitogen-activated protein kinase 10 (Mus musculus) (UniProt Q61831). Nature of the test: JNK3 AlphaScreen Assay (AID 530; active = well fitted curve in either direction with a large enough effect, not every such curve was filed as active;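 also: kinase came from lysate of stimulated human HepG2 cells; signal reports phosphorylation of biotinylated GST-cJun 1-79 at Ser73 with 10 µM ATP; % is scaled to controls: 0 for no effect and ±100 for the full control effect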). The essentials: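 qHTS titrations with 15 min compound pre-incubation before adding ATP (10 uM final). Read-out: AlphaScreen of Ser73-phosphorylated biotin-GST-cJun using HepG2 lysate JNK3 activated by IL-1β and TNFα.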
(In general: In Alpha technology, singlet oxygen from a donor bead excites a nearby acceptor bead.)

Test [6] has as its target 3',5'-cyclic-AMP phosphodiesterase 4B (Homo sapiens) (UniProt Q07343). Nature of the test: qHTS Assay for Inhibitors of PDE-IV (AID 607; active = well fitted activation curve with a large enough effect in the main read-out, with a control signal flat, not every such curve was filed as active; also: % of control where 0% means no effect). The essentials:
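The readout is membrane depolarisation from a cAMP-sensing CNG channel, detected with a potential dye at ex 535/em 590. Cells were HEK293-derived (endogenous PDE-IV) at 1000 cells/well, titrated up to 22.9 uM final.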

A short description of test [7]: qHTS Assay for Lipid Storage Modulators (AID 1519; calls by dose curve). Conditions: Drosophila S3 cells, BODIPY lipid droplet/cell ratio, laser cytometry, cells loaded with oleic acid; for activity change, negative = inhibition: at 57.5 µM (top of the series). The essentials:
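Cells seeded at 5,000 per well were treated with compounds over a concentration series and loaded with oleic acid (400 uM, as added). Lipid droplet fluorescence (488 nm excitation, 500-530 nm channel) was read by laser-scanning cytometry and normalized to 20 uM Triacsin C.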

The target of test [8] is DNA dC->dU-editing enzyme APOBEC-3G (Homo sapiens) (UniProt Q9HC16). Nature of the test: qHTS for inhibitors of Vif-A3G interactions: Validation (AID 588379). Also: 0% is about no effect. The essentials:
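Yellow fluorescence (Ex 488, Em 500-530) of Vif-coexpressing HeLa A3G-eYFP cells, scanned by Acumen cytometer, reports blocked A3G degradation. Cells plated at 700/well overnight at 37 deg C before compound addition, then a further overnight compound incubation at 37 deg C.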

The nature of test [9]: Counterscreen qHTS for small molecule stabilizers of the endoplasmic reticulum resident proteome: GLuc-NoTag assay (AID 1508627).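 Also: 0% = thapsigargin alone and -100% = DMSO vehicle control.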 Summed up:
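Counterscreen line: SH-SY5Y-GLuc-NoTag cells, treated with compound 19 hr before a 4 hr, 100 nM thapsigargin calcium depletion. Secreted Gaussia luciferase in the medium was measured by luminescence after coelenterazine was added (0.07x final), with cells unlysed.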
For orientation: The purpose of a counterscreen is to sort out artefacts and off-target activity.

A short description of test [10]: Primary qHTS for small molecule stabilizers of the endoplasmic reticulum resident proteome: Secreted ER Calcium Modulated Protein (SERCaMP) assay (AID 1508630). Also: % is scaled to controls: 0 for no effect and ±100 for the full control effect. Summed up: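 The SH-SY5Y reporter protocol was run at 3 concentrations up to 38.3 uM (primary) or 11 concentrations (follow-up): 16 h compound, 100 nM thapsigargin for 4 h, then extracellular luciferase luminescence.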

Test [11] can be described thus: AP1 Signaling Pathway (AID 357; active = well fitted curve in either direction with a large enough effect, not every such curve was filed as active; also: % is scaled to controls: 0 for no effect and ±100 for the full control effect). The note with it: ME-180 (cervical carcinoma) AP-1-bla reporter, EGF-induced, beta-lactamase ratio, 5 h; at 38 µM (top of the series). The essentials: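 AP-1-bla ME-180 cells, Opti-MEM + 0.5% dialyzed FBS, plated overnight 37 °C. Cpd titration + EC50 EGF, 5 h 37 °C. CCF4 2.5 h RT; ex 405, em 460/530 ratio → %activity, AC50.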
The target of test [12] is Cytochrome P450 1A2 (Homo sapiens) (UniProt P05177). Nature of the test: p450-cyp1a2 (AID 410; calls by dose curve;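 also: -100% = full effect of reference inhibitor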). The essentials: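 Luminescent demethylation readout: Luciferin-ME (100uM, equal to Km) turned over by 20nM CYP1A2 for 60 min at room temperature after NADPH regeneration addition, following 10 min compound preincubation. Normalization used 57 uM furafylline as full inhibition.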

Test [13] is described as follows: NFAT Signaling Pathway (AID 444; active = well fitted curve in either direction with a large enough effect, not every such curve was filed as active;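 also: carbachol stimulus at about its EC50 of 1 µM final; % is scaled to controls: 0 for no effect and ±100 for the full control effect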). The note with it: Jurkat NFAT-bla M1, carbachol, beta-lactamase ratio, 5 h; at 38 µM (top of the series). The essentials: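 Read-out: CCF4 FRET ratio (460 nm/530 nm) after 1 h RT dye loading, used for %activity and AC50 from titration series. Cells: Jurkat NFAT-β-lactamase/M1 line, treated with compound plus 1 uM carbachol for 5 h, 37 °C.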

Test [14] addresses Guanine nucleotide-binding protein G(i) subunit alpha-1 (Homo sapiens) (UniProt P63096). Nature of the test: qHTS Assay for Inhibitors of RGS12 GoLoco Motif Activity (Green Fluorophore) (AID 879).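 Also: 0% = labeled peptide with Gαi1 and full inhibition = labeled peptide alone without protein; negative values mean loss of peptide binding seen as reduced polarization.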 The essentials:
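A drop in FITC polarization marked displacement of the FITC-tagged RGS12 GoLoco peptide (10 nM) from Gαi1 (50 nM). Compounds were incubated 10 min at room temperature in Tris pH 7.5 buffer containing 150 mM NaCl, 0.1 mM GDP and 0.05% NP40; unlabeled peptide titration served as control.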

For test [15], the target named is Cytochrome P450 2D6 (Homo sapiens) (UniProt P10635). Nature of the test: qHTS Assay for Inhibitors and Substrates of Cytochrome P450 2D6 (AID 891). Also: potency is read from the fitted curve at half-maximal effect; nearly all actives have a fitted effect of over 60% in size. Summed up:
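Luminescent read-out of luciferin formed by 5 nM human CYP2D6 demethylating 30 uM Luciferin-ME EGE (Km level) over 60 min at room temperature after NADPH regeneration addition. Data normalized to full inhibition by 1.43 uM quinidine.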

Test [16] is described as follows: qHTS Assay for Identification of Small Molecule Agonists for Thrombopoietin (TPO) Signaling Pathway (AID 917). Also: % is scaled to controls: 0 for no effect and ±100 for the full control effect. Summed up:
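Quantitative HTS for pathway activators: compounds were pin-transferred onto IL-3-starved Ba/F3 cells expressing human TPO receptor, TPO was added at its EC50 (26 pM final), and after 24 hrs at 37 C reporter luciferase was measured.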

For test [17], the target named is Muscarinic acetylcholine receptor M1 (Rattus norvegicus) (UniProt P08482). Nature of the test: qHTS Assay for Antagonists of Acetylcholine Muscarinic M1 Receptor: Kinetic Measurement of Intracellular Calcium Response (AID 943).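 Also: Fluo-4 calcium signal as peak divided by basal fluorescence over 4 min; nearly all actives have a fitted effect of over 75% in size.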 Summed up:
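Antagonism measured as reduction of carbachol-evoked (EC80, 100 nM final) calcium flux in rat M1-CHO cells after 10 min compound exposure. Fluo-4 signal read kinetically; ratio of maximal to basal fluorescence.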

Test [18] shares this target. Nature of the test: qHTS Assay for Antagonists of Acetylcholine Muscarinic M1 Receptor: Measurement of IP-One Response (AID 944). Also: nearly all actives have a fitted effect of over 75% in size. The essentials: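 IP1 accumulation measured via TR-FRET between d2-IP1 and Eu-cryptate anti-IP1 antibody after carbachol (200 nM, EC80) stimulation for 30 min; rat M1-transfected CHO cells received compound 10 min before agonist.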
Test [19] concerns the target Pyruvate kinase (Leishmania mexicana) (UniProt Q27686). Nature of the test: qHTS Validation Assay for Inhibitors of Leishmania Mexicana Pyruvate Kinase (AID 945).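 Also: 0% = DMSO only neutral control wells.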 The essentials: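 Luminescent ATP detection (PKLight) after a 1 h room-temperature reaction of 0.2 nM LmPYK E451W mutant with 0.5 mM PEP and 0.1 mM ADP at pH 7.2. Activity is normalized to DMSO-only control wells.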

The target of test [20] is Alpha-galactosidase A (Homo sapiens) (UniProt P06280). Nature of the test: Counterscreen for Glucocerebrosidase Inhibitors: qHTS Assay for Human alpha-Galactosidase at pH 4.5 (AID 992). Also: 0% is about no effect. Summed up:
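Fluorogenic 4-MU alpha-D-galactoside (80 uM) hydrolysis, 2 nM enzyme, pH 4.5 citrate buffer + 0.005% Tween-20; 20 min RT; NaOH/glycine pH 10 stop; Ex365/Em440. Compounds titrated 0.7 nM–77 uM; Hill-equation AC50.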

Test [21] in a line: Cell Viability qHTS for small molecule stabilizers of the endoplasmic reticulum resident proteome (AID 1508629). Conditions: cell viability counter-screen, 100 nM thapsigargin for final 4 h.
Setting [22] is: measured here: cell count channel max response.
Where [23] appears, read: measured here: lipid channel max response.

Inconclusive results are not listed. Calls of active or inactive are those of the source. Unless noted, calls follow the shape of the dose curve; as a rule, active = well fitted curve in the direction sought with a large enough effect; inconclusive = small, poorly fitted or top-dose-only effect, or another doubt; inactive = no such curve, though single readings can be large; an effect the other way counts as inactive or inconclusive.

Sequence of 3',5'-cyclic-AMP phosphodiesterase 4B (Homo sapiens) (Q07343 whole entry, looked up): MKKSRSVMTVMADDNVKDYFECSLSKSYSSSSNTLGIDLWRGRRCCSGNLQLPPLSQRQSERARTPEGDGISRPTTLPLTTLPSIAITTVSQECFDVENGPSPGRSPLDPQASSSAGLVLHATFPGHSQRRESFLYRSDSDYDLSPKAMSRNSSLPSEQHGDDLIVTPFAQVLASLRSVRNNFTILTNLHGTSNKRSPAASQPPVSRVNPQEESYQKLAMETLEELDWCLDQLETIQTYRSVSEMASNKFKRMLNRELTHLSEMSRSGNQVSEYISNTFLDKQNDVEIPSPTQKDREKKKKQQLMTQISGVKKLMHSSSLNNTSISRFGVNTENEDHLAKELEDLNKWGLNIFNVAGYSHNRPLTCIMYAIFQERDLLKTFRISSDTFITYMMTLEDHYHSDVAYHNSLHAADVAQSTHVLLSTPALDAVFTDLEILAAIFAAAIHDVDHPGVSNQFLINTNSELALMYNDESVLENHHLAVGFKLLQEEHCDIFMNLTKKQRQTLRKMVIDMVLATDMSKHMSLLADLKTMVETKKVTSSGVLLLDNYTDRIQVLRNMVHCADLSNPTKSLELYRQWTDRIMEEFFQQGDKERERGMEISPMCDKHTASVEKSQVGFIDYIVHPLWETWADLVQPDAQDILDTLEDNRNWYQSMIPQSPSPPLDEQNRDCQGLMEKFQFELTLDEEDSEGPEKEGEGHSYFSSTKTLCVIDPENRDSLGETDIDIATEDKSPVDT
Sequence of Glucocorticoid receptor (Homo sapiens) (P04150 whole entry, looked up): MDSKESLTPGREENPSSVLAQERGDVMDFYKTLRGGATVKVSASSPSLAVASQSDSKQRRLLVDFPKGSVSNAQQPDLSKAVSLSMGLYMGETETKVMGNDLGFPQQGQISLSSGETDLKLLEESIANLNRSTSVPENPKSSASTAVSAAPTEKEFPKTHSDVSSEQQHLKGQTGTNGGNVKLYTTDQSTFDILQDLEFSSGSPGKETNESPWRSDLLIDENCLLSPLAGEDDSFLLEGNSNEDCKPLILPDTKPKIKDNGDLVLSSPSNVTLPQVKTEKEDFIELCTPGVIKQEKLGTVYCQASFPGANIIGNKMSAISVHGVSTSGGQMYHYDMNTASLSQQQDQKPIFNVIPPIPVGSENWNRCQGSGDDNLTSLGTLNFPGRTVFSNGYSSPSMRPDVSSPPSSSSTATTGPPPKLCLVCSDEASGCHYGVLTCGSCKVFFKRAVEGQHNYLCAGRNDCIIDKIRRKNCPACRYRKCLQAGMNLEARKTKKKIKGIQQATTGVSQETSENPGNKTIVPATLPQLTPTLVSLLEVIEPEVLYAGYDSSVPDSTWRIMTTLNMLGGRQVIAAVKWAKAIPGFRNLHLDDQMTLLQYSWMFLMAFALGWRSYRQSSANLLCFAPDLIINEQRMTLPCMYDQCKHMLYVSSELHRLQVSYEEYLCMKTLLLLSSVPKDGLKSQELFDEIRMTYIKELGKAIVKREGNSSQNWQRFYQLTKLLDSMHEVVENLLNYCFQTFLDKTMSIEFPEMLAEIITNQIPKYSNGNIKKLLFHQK
Sequence of Muscarinic acetylcholine receptor M1 (Rattus norvegicus) (P08482 whole entry, looked up): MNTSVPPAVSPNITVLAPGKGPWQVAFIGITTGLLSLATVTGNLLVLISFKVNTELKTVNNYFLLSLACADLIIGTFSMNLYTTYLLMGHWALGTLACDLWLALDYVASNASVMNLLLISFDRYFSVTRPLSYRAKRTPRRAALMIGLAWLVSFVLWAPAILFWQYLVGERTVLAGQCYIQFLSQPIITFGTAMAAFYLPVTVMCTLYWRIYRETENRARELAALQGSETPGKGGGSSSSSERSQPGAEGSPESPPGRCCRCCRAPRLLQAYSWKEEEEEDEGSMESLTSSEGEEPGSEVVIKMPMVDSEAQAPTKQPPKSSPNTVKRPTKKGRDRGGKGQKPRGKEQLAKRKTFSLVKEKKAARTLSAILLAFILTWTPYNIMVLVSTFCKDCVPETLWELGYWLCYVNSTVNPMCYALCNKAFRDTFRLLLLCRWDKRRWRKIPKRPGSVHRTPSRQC
Sequence of DNA dC->dU-editing enzyme APOBEC-3G (Homo sapiens) (Q9HC16 whole entry, looked up): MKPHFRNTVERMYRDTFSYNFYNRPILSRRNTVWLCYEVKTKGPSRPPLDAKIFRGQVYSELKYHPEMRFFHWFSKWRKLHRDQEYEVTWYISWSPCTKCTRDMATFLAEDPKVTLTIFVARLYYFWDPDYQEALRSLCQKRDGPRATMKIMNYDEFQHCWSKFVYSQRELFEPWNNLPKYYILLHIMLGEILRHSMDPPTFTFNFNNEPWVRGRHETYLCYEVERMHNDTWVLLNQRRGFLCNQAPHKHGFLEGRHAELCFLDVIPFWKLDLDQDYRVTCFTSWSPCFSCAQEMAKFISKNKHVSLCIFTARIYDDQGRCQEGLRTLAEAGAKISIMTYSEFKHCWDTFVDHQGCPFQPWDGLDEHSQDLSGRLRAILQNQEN
Sequence of Guanine nucleotide-binding protein G(i) subunit alpha-1 (Homo sapiens) (P63096 whole entry, looked up): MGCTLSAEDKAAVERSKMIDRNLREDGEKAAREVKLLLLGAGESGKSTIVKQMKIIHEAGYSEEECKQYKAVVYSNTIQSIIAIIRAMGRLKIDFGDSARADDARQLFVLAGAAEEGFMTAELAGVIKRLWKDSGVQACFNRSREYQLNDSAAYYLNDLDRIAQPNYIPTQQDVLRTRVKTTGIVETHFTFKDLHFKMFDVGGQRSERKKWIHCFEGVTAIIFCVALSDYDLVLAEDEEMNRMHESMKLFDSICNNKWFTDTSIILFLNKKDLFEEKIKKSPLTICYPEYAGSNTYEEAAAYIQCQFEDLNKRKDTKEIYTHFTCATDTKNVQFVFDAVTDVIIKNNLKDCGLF
Sequence of Cytochrome P450 1A2 (Homo sapiens) (P05177 whole entry, looked up): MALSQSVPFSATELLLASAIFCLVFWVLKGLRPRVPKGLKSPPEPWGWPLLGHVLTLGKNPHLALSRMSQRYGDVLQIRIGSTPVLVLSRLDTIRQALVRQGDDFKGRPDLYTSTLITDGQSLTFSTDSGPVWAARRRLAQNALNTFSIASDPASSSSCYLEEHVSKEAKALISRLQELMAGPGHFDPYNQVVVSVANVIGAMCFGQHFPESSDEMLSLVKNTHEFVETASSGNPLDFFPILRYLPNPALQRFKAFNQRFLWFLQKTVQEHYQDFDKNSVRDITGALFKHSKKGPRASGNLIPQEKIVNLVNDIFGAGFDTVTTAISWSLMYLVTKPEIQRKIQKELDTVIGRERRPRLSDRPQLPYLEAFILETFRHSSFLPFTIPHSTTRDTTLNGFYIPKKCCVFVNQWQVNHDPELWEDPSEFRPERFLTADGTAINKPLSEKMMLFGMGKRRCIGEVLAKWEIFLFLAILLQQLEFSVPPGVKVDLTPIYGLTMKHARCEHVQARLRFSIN
Sequence of Pyruvate kinase (Leishmania mexicana) (Q27686 2-499 E452W): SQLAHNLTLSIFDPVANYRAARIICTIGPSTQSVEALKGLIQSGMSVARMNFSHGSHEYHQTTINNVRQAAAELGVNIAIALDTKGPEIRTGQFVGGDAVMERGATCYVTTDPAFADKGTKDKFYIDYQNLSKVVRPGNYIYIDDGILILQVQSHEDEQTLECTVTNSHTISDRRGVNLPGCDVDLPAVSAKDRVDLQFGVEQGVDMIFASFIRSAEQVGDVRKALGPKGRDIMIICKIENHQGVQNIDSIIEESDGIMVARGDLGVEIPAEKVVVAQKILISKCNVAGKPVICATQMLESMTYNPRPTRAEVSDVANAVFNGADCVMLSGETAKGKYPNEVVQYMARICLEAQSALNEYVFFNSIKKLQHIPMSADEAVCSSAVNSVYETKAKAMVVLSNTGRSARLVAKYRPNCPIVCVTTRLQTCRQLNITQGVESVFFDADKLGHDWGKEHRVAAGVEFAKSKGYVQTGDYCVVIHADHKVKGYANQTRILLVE
Sequence of Cytochrome P450 2D6 (Homo sapiens) (P10635 whole entry, looked up): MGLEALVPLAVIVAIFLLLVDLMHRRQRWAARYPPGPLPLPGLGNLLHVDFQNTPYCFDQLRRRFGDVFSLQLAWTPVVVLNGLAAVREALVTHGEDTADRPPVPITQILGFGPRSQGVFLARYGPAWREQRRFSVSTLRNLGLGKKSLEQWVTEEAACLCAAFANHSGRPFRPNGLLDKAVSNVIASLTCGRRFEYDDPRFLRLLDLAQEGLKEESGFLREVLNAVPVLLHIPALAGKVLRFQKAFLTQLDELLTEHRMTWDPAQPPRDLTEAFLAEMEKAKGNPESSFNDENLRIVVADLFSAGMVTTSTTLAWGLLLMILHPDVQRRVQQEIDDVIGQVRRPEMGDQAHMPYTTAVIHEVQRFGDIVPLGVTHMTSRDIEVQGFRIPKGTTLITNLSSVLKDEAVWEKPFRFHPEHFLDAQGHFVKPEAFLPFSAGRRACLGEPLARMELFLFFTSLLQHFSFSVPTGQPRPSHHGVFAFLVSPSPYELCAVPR
Sequence of Alpha-galactosidase A (Homo sapiens) (P06280 whole entry, looked up): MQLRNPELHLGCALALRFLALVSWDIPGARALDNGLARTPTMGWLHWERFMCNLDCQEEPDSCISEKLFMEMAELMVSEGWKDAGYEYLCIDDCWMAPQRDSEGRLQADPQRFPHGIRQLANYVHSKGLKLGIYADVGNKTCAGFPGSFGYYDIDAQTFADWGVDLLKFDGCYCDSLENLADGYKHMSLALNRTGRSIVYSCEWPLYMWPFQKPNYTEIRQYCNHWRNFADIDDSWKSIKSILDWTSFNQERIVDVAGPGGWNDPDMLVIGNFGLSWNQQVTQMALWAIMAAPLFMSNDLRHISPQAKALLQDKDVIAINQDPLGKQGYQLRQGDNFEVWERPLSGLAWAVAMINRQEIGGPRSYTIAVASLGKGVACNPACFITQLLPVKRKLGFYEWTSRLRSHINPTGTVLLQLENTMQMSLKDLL

With `CCN(CC)CCCCN1c2ccccc2Oc2ccc(Cl)cc21`, the Potency entry in test [1] and in test [2] was “inactive” each time.
Turning to `COc1ccc2c3c1O[C@H]1C[C@H](O)C=C[C@@]31CCN(C)C2`, the Potency in test [3] and in [4] was > 46 µM (inactive) each time. Moreover, the Potency entry in test [5], in test [6], in test [8], in [1] and in [9] was “inactive” each time. Further, in [7], the activity change, negative = inhibition was 3.95% (inactive). Besides, the max response in [7] (setting [22]) turned out to be 9.55%; in test [7] (setting [23]) it was 14.8%.
Consider `N[C@@H](CCS(=O)O)C(=O)O`, for which the Potency result in test [1], in [9], in test [2] and in [10] was “inactive” each time.
`C[C@]12CC3CC(N)(C1)C[C@@](C)(C3)C2`: the activity change, negative = inhibition in test [11] was 19.1% (inactive); in test [13] it was -5.02% (inactive); in test [7], -0.0594% (inactive). The Potency entry in [12], in test [5], in [6], in test [16], in [17] and in test [18] was “inactive” throughout. Further, the Potency result in [19], in test [8], in [1] and in test [9] was “inactive” throughout. For the same compound, the Potency in test [3] is > 46 µM (inactive); in test [4], > 46 µM (inactive); in test [15], 0.316 µM (active). Moreover, the compound was called inactive in test [14] and in [20]. Further, the max response in test [7] (setting [22]) is -24.5%; in test [7] (setting [23]), -26.5%; in test [21], -0.737% (inactive).
As for `COc1ccc(NC(=O)c2cc(OCCCN(C)C)nn2Cc2ccccc2)cc1`, the Potency entry in [1] and in [9] was “inactive” each time.

These data come from PubChem BioAssay (NCATS).
